Test results from PubChem BioAssay AID1159580 (chemical genetic matrix, 2015).
“And” between values parts separate entries of the source, which are not always exact repeats. Equal entries are not always repeated. The campaign covered roughly 5,500 compounds. About 2,000 (36%) were called active. Not shown: some 18% with an inconclusive outcome. Rule as the data show it: active = normalized growth mostly below about 0.91 (no sharp cut-off); inconclusive = no clear call, values can overlap the other calls; inactive = mostly above about 0.92. Some of the results follow.

Assay: chemical genetic growth profiling, strain panel (AID 1159580);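 also: tested at 20 µM; growth read once vehicle control cultures reached saturation at 30 °C; 1 = growth at the plate median or of vehicle wells; lower values mean less growth of the strain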
Conditions: S. cerevisiae deletion strains, growth OD

Measured: normalized growth

Cc1ccc(/C(=C\CN2CCCC2)c2ccccn2)cc1
inactive: locus YAL013W, strain DEP1, hits give low values 1.01 | locus YAL021C, strain ccr4, hits give low values 0.99 | locus YAL026C, strain drs2, hits give low values 0.992 | locus YAL030W, strain snc1, hits give low values 1.03 | locus YAL040C, strain CLN3, hits give low values 1.02 | locus YBL061C, strain skt5, hits give low values 1.02 | locus YBR009C, strain hhf1, hits give low values 0.971 | locus YBR021W, strain FUR4, hits give low values 1 | locus YBR023C, strain chs3, hits give low values 1.01 | locus YBR171W, strain sec66, hits give low values 1.02 | locus YBR229C, strain ROT2, hits give low values 1.01 | locus YBR231C, strain swc5, hits give low values 1.04 | locus YBR279W, strain paf1, hits give low values 0.991 | locus YCL011C, strain gbp2, hits give low values 0.99 | locus YCL016C, strain dcc1, hits give low values 0.975 | locus YCL029C, strain bik1, hits give low values 1 | locus YCL061C, strain MRC1 (second series), hits give low values 0.99 | locus YCL061C, strain MRC1, hits give low values 1.02 | locus YCL069W, strain vba3, hits give low values 1.01 | locus YCR088W, strain abp1, hits give low values 1.02 | locus YDL005C, strain med2, hits give low values 1.01 | locus YDL035C, strain GPR1, hits give low values 1.02 | locus YDL040C, strain nat1, hits give low values 1.01 | locus YDL074C, strain BRE1, hits give low values 1.01 | locus YDL101C, strain DUN1, hits give low values 1.01 | locus YDL134C, strain PPH21, hits give low values 1.01 | locus YDL185W, strain tfp1, hits give low values 1.01 | locus YDL192W, strain arf1, hits give low values 1 | locus YDR001C, strain nth1, hits give low values 1 | locus YDR069C, strain doa4, hits give low values 1.02 | locus YDR101C, strain arx1, hits give low values 0.997 | locus YDR137W, strain rgp1, hits give low values 0.993 | locus YDR150W, strain NUM1, hits give low values 1.02 | locus YDR159W, strain sac3, hits give low values 0.933 | locus YDR162C, strain NBP2, hits give low values 1.01 | locus YDR195W, strain ref2 0.993 | locus YDR297W, strain sur2, hits give low values 1.02 | locus YDR318W, strain mcm21, hits give low values 0.995 | locus YDR334W, strain swr1, hits give low values 0.991 | locus YDR335W, strain msn5, hits give low values 1.01 | locus YDR363W, strain ESC2, hits give low values 0.965 | locus YDR388W, hits give low values 0.998 | locus YDR392W, strain spt3, hits give low values 0.927 | locus YDR502C, strain sam2, hits give low values 0.995 | locus YEL003W, strain gim4, hits give low values 1.04 | locus YEL037C, strain rad23, hits give low values 1.01 | locus YEL061C, strain CIN8 (second series), hits give low values 1.01 | locus YEL061C, strain CIN8, hits give low values 1.01 | locus YER002W, strain NOP16, hits give low values 1 | locus YER015W, strain faa2, hits give low values 1.01 | locus YER016W, strain bim1, hits give low values 0.995 | locus YER110C, hits give low values 0.995 | locus YER111C, strain swi4, hits give low values 1 | locus YER155C, strain BEM2 (second series), hits give low values 1.05 | locus YER155C, strain BEM2, hits give low values 1 | locus YER167W, strain BCK2, hits give low values 1.01 | locus YFR010W, strain ubp6, hits give low values 1.01 | locus YGL078C, strain dbp3, hits give low values 0.993 | locus YGL086W, strain mad1, hits give low values 0.996 | locus YGL167C, strain pmr1, hits give low values 1.01 | locus YGL173C, strain kem1, hits give low values 1.04 | locus YGL227W, strain vid30, hits give low values 1.01 | locus YGL240W, strain doc1, hits give low values 1.03 | locus YGL248W, strain PDE1, hits give low values 1 | locus YGL253W, strain hxk2, hits give low values 0.98 | locus YGR078C, strain PAC10, hits give low values 1.01 and 0.984 | locus YGR135W, strain pre9, hits give low values 0.997 | locus YGR229C, strain SMI1, hits give low values 1.01 and 0.973 | locus YGR252W, strain gcn5, hits give low values 0.98 | locus YHR013C, strain ard1, hits give low values 0.999 | locus YHR027C, strain rpn1, hits give low values 1.01 | locus YHR030C, strain SLT2, hits give low values 1.02 and 0.995 | locus YHR079C, strain IRE1 (second series), hits give low values 0.998 | locus YHR079C, strain IRE1, hits give low values 1.02 | locus YHR094C, strain hxt1, hits give low values 0.999 | locus YHR129C, strain ARP1, hits give low values 1.01 | locus YHR142W, strain chs7, hits give low values 1.01 | locus YHR200W, strain rpn10, hits give low values 1 | locus YIL066C, strain RNR3, hits give low values 1.02 | locus YIL073C, strain SPO22, hits give low values 1.01 | locus YIL125W, strain kgd1, hits give low values 1 | locus YIR030C, strain dcg1, hits give low values 0.995 | locus YJL092W, strain hpr5, hits give low values 1.02 | locus YJL095W, strain BCK1 (second series), hits give low values 1.03 | locus YJL095W, strain BCK1, hits give low values 0.997 and 1.01 | locus YJL115W, strain asf1, hits give low values 1 | locus YJL129C, strain trk1, hits give low values 1.03 | locus YJL134W, strain LCB3, hits give low values 1.01 | locus YJL154C, strain vps35, hits give low values 1.01 | locus YJL164C, strain tpk1, hits give low values 0.979 | locus YJL166W, strain qcr8, hits give low values 1.04 | locus YJL168C, strain set2, hits give low values 1 | locus YJL187C, strain SWE1 (second series), hits give low values 1.02 | locus YJL187C, strain SWE1, hits give low values 1.02 | locus YJR043C, strain POL32, hits give low values 0.991 | locus YJR066W, strain TOR1, hits give low values 0.955
